Screen size: about 2,000 compounds; about 110 (5.5%) showed an effect of 50% or more. This excerpt belongs to a sample that is enriched for strong results.
Molecular target: Genome polyprotein (dengue virus type 2) (UniProt P29990)
[1] = Thailand/16681/1984, Concentration 25.0 uM, Number of replicates 1.0

## NCc1cccc(NC(=O)[C@@H](NC(=O)OCc2ccccc2)c2ccc(F)cc2)c1
Thailand/16681/1984, Concentration 49.5 uM, Number of replicates 2.0, Standard deviation 2.4011437232418986 %
  inhibition: -4.62%
Thailand/16681/1984, Concentration 99.01 uM, Number of replicates 2.0, Standard deviation 1.9050608177527883 %
  inhibition: -3.96%
Thailand/16681/1984, Concentration 198.0 uM, Number of replicates 2.0, Standard deviation 2.2061626239616485 %
  inhibition: -3.52%

## CCCCCC(=O)N[C@H](C(=O)NCc1ccc(NC(=N)N)cc1)c1ccc(OCc2ccccc2)cc1
Thailand/16681/1984, Concentration 49.5 uM, Number of replicates 2.0, Standard deviation 0.35669280924008506 %
  inhibition: 0.374%
Thailand/16681/1984, Concentration 99.01 uM, Number of replicates 2.0, Standard deviation 0.1951319007042223 %
  inhibition: 2.1%
Thailand/16681/1984, Concentration 198.0 uM, Number of replicates 2.0, Standard deviation 2.320076788942105 %
  inhibition: 11.9%

## NCc1cccc(NC(=O)[C@@H](NC(=O)OCc2ccccc2)c2ccc(OCc3ccccc3)cc2)c1
Thailand/16681/1984, Concentration 49.5 uM, Number of replicates 2.0, Standard deviation 0.05193031216203084 %
  inhibition: 99.8%
Thailand/16681/1984, Concentration 99.01 uM, Number of replicates 2.0, Standard deviation 0.07343936624368645 %
  inhibition: 99.8%
Thailand/16681/1984, Concentration 198.0 uM, Number of replicates 2.0, Standard deviation 0.025182910572653226 %
  inhibition: 99.6%

## NCc1cccc(NC(=O)[C@@H](NC(=O)OCc2ccccc2)c2ccccc2)c1
Thailand/16681/1984, Concentration 49.5 uM, Number of replicates 2.0, Standard deviation 1.0300513707602847 %
  inhibition: 0.869%
Thailand/16681/1984, Concentration 99.01 uM, Number of replicates 2.0, Standard deviation 0.7240873671299501 %
  inhibition: 0.819%
Thailand/16681/1984, Concentration 198.0 uM, Number of replicates 2.0, Standard deviation 0.6193503939215136 %
  inhibition: 0.644%

## CCCCCC(=O)N[C@H](C(=O)NCc1ccc(N)nc1)c1ccc(OCc2ccccc2)cc1
Thailand/16681/1984, Concentration 49.5 uM, Number of replicates 2.0, Standard deviation 0.5514996049599625 %
  inhibition: -5.35%
Thailand/16681/1984, Concentration 99.01 uM, Number of replicates 2.0, Standard deviation 6.42872691267386 %
  inhibition: 2.25%
Thailand/16681/1984, Concentration 198.0 uM, Number of replicates 2.0, Standard deviation 0.7744386054656718 %
  inhibition: -1.4%

## NCc1cccc(NC(=O)[C@@H](NC(=O)OCc2ccccc2)c2ccc(F)c(F)c2)c1
Thailand/16681/1984, Concentration 49.5 uM, Number of replicates 2.0, Standard deviation 1.4013065114851189 %
  inhibition: -6.54%
Thailand/16681/1984, Concentration 99.01 uM, Number of replicates 2.0, Standard deviation 2.1722806038563465 %
  inhibition: -6.15%
Thailand/16681/1984, Concentration 198.0 uM, Number of replicates 2.0, Standard deviation 2.359590386651735 %
  inhibition: -2.47%

## NC(=O)c1cccc(NC(=O)[C@@H](NC(=O)OCc2ccccc2)c2ccc(OCc3ccccc3)cc2)c1
Thailand/16681/1984, Concentration 49.5 uM, Number of replicates 2.0, Standard deviation 9.041969593425012 %
  inhibition: 3.65%
Thailand/16681/1984, Concentration 99.01 uM, Number of replicates 2.0, Standard deviation 1.1271011381219709 %
  inhibition: 9.06%
Thailand/16681/1984, Concentration 198.0 uM, Number of replicates 2.0, Standard deviation 1.277025907644923 %
  inhibition: 16%

## O=Cc1ccc(N2CCC(C(=O)N3CCC(=C4c5ccc(Cl)cc5CCc5cccnc54)CC3)CC2)cc1
[1]
  inhibition: -7.77%

## Cc1cc(CO)c2cccc(Cc3cccc(C(=O)N4CC[C@@H](O)C4)c3)c2n1
Thailand/16681/1984, Concentration 49.95 uM, Number of replicates 2.0, Standard deviation 0.8940031033980441 %
  inhibition: -6.42%
Thailand/16681/1984, Concentration 99.9 uM, Number of replicates 2.0, Standard deviation 1.7851314545528572 %
  inhibition: -4.22%

## Cc1cc(NC(=O)c2[nH]c([C@H]3CCCNC3)nc2C)n[nH]1
Thailand/16681/1984, Concentration 49.5 uM, Number of replicates 2.0, Standard deviation 0.1819338679741269 %
  inhibition: -0.694%
Thailand/16681/1984, Concentration 99.01 uM, Number of replicates 2.0, Standard deviation 0.4335851561467917 %
  inhibition: -1.03%
Thailand/16681/1984, Concentration 198.0 uM, Number of replicates 2.0, Standard deviation 0.7148425402027826 %
  inhibition: -1.18%

## O=Cc1ccc(N2CCC(C(=O)Nc3nnc(Cl)cc3Br)CC2)cc1
[1]
  inhibition: 33%

## Cc1cc(CO)c2cccc(Cc3cccc(NC(=O)c4cccc(Cn5cncn5)c4)c3)c2n1
Thailand/16681/1984, Concentration 49.95 uM, Number of replicates 2.0, Standard deviation 0.03445572300723204 %
  inhibition: -2.36%
Thailand/16681/1984, Concentration 99.9 uM, Number of replicates 2.0, Standard deviation 1.2505418184916173 %
  inhibition: 1.37%

## O=Cc1ccc(N2CCC(C(=O)NCC(=O)c3ccccc3F)CC2)cc1
[1]
  inhibition: 12.6%

## O=Cc1ccc(N2CCC(C(=O)N[C@@H]3CCCN(Cc4ccccc4)C3)CC2)cc1
[1]
  inhibition: 13.3%

## CSCC[C@H](NC(=O)OC(C)(C)C)C(=O)N1CCC[C@H]1C(=O)N1CCNCC1
Thailand/16681/1984, Concentration 49.5 uM, Number of replicates 2.0, Standard deviation 0.18656479510110988 %
  inhibition: -1.01%
Thailand/16681/1984, Concentration 99.01 uM, Number of replicates 2.0, Standard deviation 0.6673278690655411 %
  inhibition: -1.03%
Thailand/16681/1984, Concentration 198.0 uM, Number of replicates 2.0, Standard deviation 0.6237960118923063 %
  inhibition: -0.61%

## CNC(=O)C[C@@H](C)NS(=O)(=O)c1ccc(Oc2ccccc2Cl)cc1
Thailand/16681/1984, Concentration 49.5 uM, Number of replicates 2.0, Standard deviation 1.3030195128486834 %
  inhibition: 0.058%
Thailand/16681/1984, Concentration 99.01 uM, Number of replicates 2.0, Standard deviation 1.4693139392091605 %
  inhibition: 1.01%
Thailand/16681/1984, Concentration 198.0 uM, Number of replicates 2.0, Standard deviation 0.5754244321045655 %
  inhibition: 1.94%

## CCN(Cc1cnn(CC)c1)C(=O)C1CCN(c2ccc(C=O)cc2)CC1
[1]
  inhibition: 12.7%

## NCc1cccc(CNC(=O)[C@@H](NC(=O)OCc2ccccc2)c2ccc(OCc3ccccc3)cc2)c1
Thailand/16681/1984, Concentration 49.5 uM, Number of replicates 2.0, Standard deviation 0.05305782465339428 %
  inhibition: 100%
Thailand/16681/1984, Concentration 99.01 uM, Number of replicates 2.0, Standard deviation 0.03132758391075349 %
  inhibition: 99.6%
Thailand/16681/1984, Concentration 198.0 uM, Number of replicates 2.0, Standard deviation 0.04155072348555595 %
  inhibition: 99.5%

## NCc1ccc(NC(=O)[C@@H](NC(=O)OCc2ccccc2)c2ccc(OCc3ccccc3)cc2)cc1
Thailand/16681/1984, Concentration 49.5 uM, Number of replicates 2.0, Standard deviation 0.2921733335266154 %
  inhibition: 1.85%
Thailand/16681/1984, Concentration 99.01 uM, Number of replicates 2.0, Standard deviation 0.5182536650923871 %
  inhibition: 1.48%
Thailand/16681/1984, Concentration 198.0 uM, Number of replicates 2.0, Standard deviation 0.5806748336109616 %
  inhibition: 1.92%

## O=C(N[C@H](C(=O)O)c1ccc(OCc2ccccc2)cc1)OCc1ccccc1
Thailand/16681/1984, Concentration 49.5 uM, Number of replicates 2.0, Standard deviation 1.5755205914644184 %
  inhibition: 1.16%
Thailand/16681/1984, Concentration 99.01 uM, Number of replicates 2.0, Standard deviation 1.1157080020325059 %
  inhibition: 3.53%
Thailand/16681/1984, Concentration 198.0 uM, Number of replicates 2.0, Standard deviation 0.14215963415330513 %
  inhibition: 10.6%

## Cc1cc(CO)c2cccc(Cc3cccc(C(=O)N(c4ncccn4)S(=O)(=O)c4ccc(N)cc4)c3)c2n1
Thailand/16681/1984, Concentration 49.95 uM, Number of replicates 2.0, Standard deviation 1.2554851591331873 %
  inhibition: 27.5%
Thailand/16681/1984, Concentration 99.9 uM, Number of replicates 2.0, Standard deviation 1.7606970720097574 %
  inhibition: 55.5%

## Cc1cc(CO)c2cccc(Cc3cccc(C(=O)NCc4ccc(S(N)(=O)=O)cc4)c3)c2n1
Thailand/16681/1984, Concentration 49.95 uM, Number of replicates 2.0, Standard deviation 0.214877109175697 %
  inhibition: 5.4%
Thailand/16681/1984, Concentration 99.9 uM, Number of replicates 2.0, Standard deviation 0.2579967069502225 %
  inhibition: 18%

## Cc1cc(CO)c2cccc(CC(=O)N(c3ncccn3)S(=O)(=O)c3ccc(N)cc3)c2n1
Thailand/16681/1984, Concentration 49.95 uM, Number of replicates 2.0, Standard deviation 0.013152514133703636 %
  inhibition: 99.6%
Thailand/16681/1984, Concentration 99.9 uM, Number of replicates 2.0, Standard deviation 0.02076996694616858 %
  inhibition: 99.4%

## Cc1cc(CO)c2cccc(NC(=O)NCc3ccc(N)cc3)c2n1
Thailand/16681/1984, Concentration 49.95 uM, Number of replicates 2.0, Standard deviation 1.081774899946809 %
  inhibition: 4.55%
Thailand/16681/1984, Concentration 99.9 uM, Number of replicates 2.0, Standard deviation 2.6483447678271466 %
  inhibition: 14.1%

## Cc1cc(CO)c2cccc(CC(=O)NCc3ccc(S(N)(=O)=O)cc3)c2n1
Thailand/16681/1984, Concentration 49.95 uM, Number of replicates 2.0, Standard deviation 1.717051818740604 %
  inhibition: 21.3%
Thailand/16681/1984, Concentration 99.9 uM, Number of replicates 2.0, Standard deviation 5.294472274247832 %
  inhibition: 43.7%

## Cc1cc(CO)c2cccc(Cc3ccccc3C(=O)N(c3ncccn3)S(=O)(=O)c3ccc(N)cc3)c2n1
Thailand/16681/1984, Concentration 49.95 uM, Number of replicates 2.0, Standard deviation 1.284948840815395 %
  inhibition: 27.7%
Thailand/16681/1984, Concentration 99.9 uM, Number of replicates 2.0, Standard deviation 0.4850893215235289 %
  inhibition: 47.5%

## CC(=O)N[C@@H](CCCCN)C(=O)Nc1cccc(Cc2cccc3c(CO)cc(C)nc23)c1
Thailand/16681/1984, Concentration 49.95 uM, Number of replicates 2.0, Standard deviation 0.858525740782908 %
  inhibition: -3.5%
Thailand/16681/1984, Concentration 99.9 uM, Number of replicates 2.0, Standard deviation 1.064156674332285 %
  inhibition: 6.38%

Reference: ChEMBL document CHEMBL5606460, “ASAP - DENV-2 NS2B-NS3 protease fluorescence single point” (2024)
